Source: PubChem BioAssay (Tox21)
Values joined by “and” are separate entries in the source; they are usually repeats but may differ in a detail not shown here. Identical values can stand only once. Results filed as inconclusive are left out. Entries that show only a call come without a potency. A structure can be active in one record and inactive in another. Active and inactive are the calls of the source. Calls follow the shape of the dose curve; as a rule, active = well fitted cell-killing curve with a large enough effect in the repeat runs; inconclusive = weak or mixed curves, or effect the other way; inactive = flat fitted curve, though single readings scatter.

experiment: qHTS RealTime-Glo MT Cell Viability Assay in HEK293 cells - 24 hour (AID 1224886); conditions: RealTime-Glo luminescence; series mostly up to 76.8 µM; also: nearly all actives have a fitted effect of over 50% in size
Description: National Center for Advancing Translational Sciences [NCATS]
NIH Chemical Genomics Center [NCGC]
U.S. Environmental Protection Agency [EPA]
National Institutes of Environmental Health Sciences [NIEHS]
National Toxicology Program [NTP]
U.S. Food and Drug Administration [FDA]
Measure of cell viability is critical in the cell-base assay. Analysis of cell viability is necessary for the characterization of cell responses to cytotoxic drugs and environmental stress. A RealTime-Glo MT Cell Viability Assay to monitor cell viability in real time of continues cell culture during 40 hours of compound treatment was used to screen Tox21 10K library compounds in Hek293 cells. The RealTime-Glo MT Cell Viability Assay is a nonlytic, homogeneous, bioluminescent method to measure cell viability in real time using a simple, plate-based method. The assay involves adding NanoLuc luciferase and a cell-permeant prosubstrate to cells in culture. Viable cells reduce the proprietary prosubstrate to generate a substrate for NanoLuc luciferase. This substrate diffuses from cells into the surrounding culture medium, where it is rapidly used by the NanoLuc Enzyme to produce a luminescent signal. The signal correlates with the number of viable cells, making the assay well suited for cytotoxicity studies.
Tox21 Assay Protocol Summary:
The mixture of Hek293 cell suspension and reagents were dispensed at 600cells/6 ul/well in 1536-well tissue culture treated black solid bottom plates using a Multidrop dispenser. After the assay plates were incubated at a 37 C/5% CO2 incubator for 5 hours, 23 nL of compounds dissolved in DMSO, positive and negative controls was transferred to the assay plate by a pintool work station. The plates were incubated at 37 C for 40 hours. The luminescence intensity were measured at 0h, 8h, 16h, 24h, 32h and 40h time points using ViewLux plate reader during compound treatment.
Potency is read from the fitted curve at half-maximal effect.

| Structure (SMILES) | Potency |
| --- | --- |
| CC(C)(OOC(C)(C)c1ccccc1)c1ccccc1 | inactive |
| CCC(C)c1cc([N+](=O)[O-])cc([N+](=O)[O-])c1O (stereo not given) | inactive |
| CNC(=O)Oc1cccc2c1OC(C)(C)O2 | inactive |
| Cc1c(COC(=O)[C@@H]2[C@H](/C=C(\Cl)C(F)(F)F)C2(C)C)cccc1-c1ccccc1 | 21.4 µM (active) |
| O=[N+]([O-])c1cccc2ccccc12 | inactive |
| NC(=S)Nc1ccccc1 | 8.86 µM (active) and inactive |
| N#CC(Br)Br | inactive |
| Cc1ccc2c(c1N)C(=O)c1ccccc1C2=O | 9.67 µM (active) and 7.76 µM (active) |
| Oc1c(Cl)c(Cl)c(Cl)c(Cl)c1Cl | inactive |
| Clc1nc(Cl)nc(Cl)n1 | inactive |
| Cc1cc(Cl)ccc1OCCCC(=O)O | inactive |
| CCOP(=S)(OCC)O/N=C(\C#N)c1ccccc1 | inactive |
| CN(C)C(=O)Nc1ccc(Cl)cc1 | inactive |
| C[C@]12CCC(=O)C(O)=C1CC[C@@H]1[C@@H]2CC[C@]2(C)C(=O)CC[C@@H]12 | inactive |
| COC(=O)c1sccc1S(=O)(=O)NC(=O)Nc1nc(C)nc(OC)n1 | inactive |
| CCOc1cc(C=O)ccc1O | inactive |
| N#CCCCl | inactive |
| O=C1C=CC(=O)C=C1 | inactive |
| CC(C)N(C(=O)SCC(Cl)=C(Cl)Cl)C(C)C | inactive |
| S=C1NCCN1 | inactive |

| Structure (SMILES) | Potency |
| --- | --- |
| CCCCC(CC)COC(=O)Cl (stereo not given) | inactive |
| Nn1cnnc1 | inactive |
| OCC(O)CO | inactive |
| CCN(N=O)C(N)=O | inactive |
| C=C(C)[C@H]1Cc2c(ccc3c2O[C@@H]2COc4cc(OC)c(OC)cc4[C@@H]2C3=O)O1 | 62.5 nM (active) and 12.3 nM (active) and 47.7 nM (active) |
| CCOCN(C(=O)CCl)c1c(C)cccc1CC | inactive |
| NNC(N)=S | inactive |
| CC1(C)C(C=C(Cl)Cl)C1C(=O)OC(C#N)c1cccc(Oc2ccccc2)c1 (stereo not given) | inactive |
| C=CCN(CC=C)C(=O)C(Cl)Cl | inactive |
| Oc1cc(Cl)c(Cl)cc1Cl | inactive |
| c1ccc(P(c2ccccc2)c2ccccc2)cc1 | inactive |
| CCC(C)c1ccc(O)cc1 (stereo not given) | inactive |
| CCCCN(CC)c1c([N+](=O)[O-])cc(C(F)(F)F)cc1[N+](=O)[O-] | inactive |
| C=CC(=O)OCCO | inactive |
| C=CCc1ccc2c(c1)OCO2 | inactive |
| CC(O)CCO (stereo not given) | inactive |
| c1nc[nH]n1 | inactive |
| C=C(C)C(=O)OCC1CO1 (stereo not given) | inactive |
| CCC(C)(C)c1ccc(O)cc1 | inactive |
| Cc1cc(C)cc(C)c1 | inactive |
